Experimental data taken from PubChem BioAssay (NCATS).
Records with an inconclusive call do not appear. Calls of active or inactive are those of the source. Unless noted, calls come from the whole dose curve; as a rule, active = well fitted curve in the direction sought with a large enough effect; inconclusive = small, poorly fitted or top-dose-only effect, or another doubt; inactive = no such curve, though single readings can be large; an effect the other way counts as inactive or inconclusive.

Legend:
[1] = Cell Viability - BJ (AID 421; calls by dose curve;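 note: potency is the fitted concentration of half-maximal effect; cells exposed to compound for 40 hours at 37 °C before readout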); details: BJ fibroblast viability, qHTS
Method in brief: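 Normal human BJ foreskin fibroblasts, 1500/well in complete medium, treated 40 hr at 37 °C. Cellular ATP by CellTiter-Glo luminescence; normalized to DMSO and 100 uM tamoxifen, AC50 from Hill fit.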

[2] = Cell Viability - Hek293 (AID 427;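 active = compounds whose dose-response curve shows a full or clear partial loss of cell viability, called from curve shape rather than a numeric limit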;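 note: potency is the fitted concentration of half-maximal effect; cells exposed to compound for 40 hours at 37 °C before reading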); details: qHTS
Method in brief: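 HEK293 cells in complete medium were exposed to compound for 40 hr at 37 °C, then cellular ATP was read by CellTiter-Glo luminescence. Data were normalized to DMSO (basal) and 100 uM tamoxifen (100% inhibition), and AC50 came from Hill fits.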

[3] = Cell Viability - HepG2 (AID 433; calls by dose curve;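 note: potency is the fitted concentration of half-maximal effect; potency for ATP loss meaning cytotoxicity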); details: qHTS
Method in brief: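 In this qHTS format, a 40 h, 37 °C compound incubation of HepG2 cells in complete medium precedes a 20 min CellTiter-Glo step at room temperature. Tamoxifen and doxorubicin serve as positive controls; Hill-equation fits yield AC50.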

[4] = Cell Viability - MRC5 (AID 434; calls by dose curve;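 note: potency is the fitted concentration of half-maximal effect; potency reflects cytotoxicity seen as loss of intracellular ATP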); details: MRC5 lung fibroblast viability, qHTS
Method in brief: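 Decrease in intracellular ATP, quantified by luciferase light output, reflects compound toxicity toward MRC5 cells exposed for 40 hr in complete culture medium. Concentration-response curves, scaled between DMSO and 100 uM tamoxifen, gave AC50 values.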

[5] = target: Mitogen-activated protein kinase 10 (Mus musculus) (UniProt Q61831); assay: JNK3 AlphaScreen Assay (AID 530; active = well fitted curve in either direction with a large enough effect, not every such curve was filed as active;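 note: kinase came from lysate of stimulated human HepG2 cells; signal reports phosphorylation of biotinylated GST-cJun 1-79 at Ser73 with 10 µM ATP; series mostly up to about 57 µM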)
Method in brief: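 Biotinylated GST-cJun(1-79) served as substrate for JNK3 in HepG2 lysates stimulated with IL-1beta and TNF-alpha. ATP was 10 uM final, pH 7.6. Ser73 phosphorylation was quantified by AlphaScreen (680 nm excitation).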

[6] = Cell Viability - HUV-EC-C (AID 542); note: nearly all actives have a fitted effect of over 35% in size
Method in brief: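 Luminescent ATP read-out (CellTiter-Glo, 20 min room temperature) after 40 hr compound treatment of HUV-EC-C cells at 37 °C. Concentration-response data fitted with the standard Hill equation to give AC50; tamoxifen and doxorubicin served as positive controls.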

[7] = Cell Viability - SH-SY5Y (AID 544); note: nearly all actives have a fitted effect of over 55% in size
Method in brief: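 SH-SY5Y, 1500 cells/well, 5 hr pre-incubation 37 °C; cpd 40 hr 37 °C; CellTiter-Glo 20 min RT; luminescence (ATP) read. qHTS concentration-response, Hill fit → AC50. Tamoxifen, doxorubicin as positive controls.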

[8] = Cell Viability - Mesenchymal (AID 546);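 note: cells exposed to compound for 40 hours before reading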
Method in brief: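 In this qHTS cytotoxicity format, glomerulus-derived human mesenchymal kidney cells received compound for 40 hr, then luciferase-based ATP quantitation. Concentration-response data were fitted with the Hill equation.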

[9] = Cellular Toxicity (caspase-3) HepG2 (AID 654);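 note: cells exposed to compound for 16 hours before reading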
Method in brief: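 Luminescent Caspase-Glo 3/7 readout after 16 hr compound exposure of human hepatocellular carcinoma HepG2 cells at 37 °C; qHTS concentration-response, normalized DMSO = 0%, 100 uM tamoxifen = 100%; AC50 by standard Hill equation.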

[10] = Cellular Toxicity (caspase-3) Jurkat (AID 655);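 note: cells exposed to compound for 16 h at 37 °C before reading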
Method in brief: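 qHTS in human Jurkat T-cell leukemia line: 16 hr compound treatment at 37 °C, caspase-3/7 activity measured by Caspase-Glo luminescence. AC50 derived from Hill equation.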

[11] = Cellular Toxicity (caspase-3) HUV-EC-C (AID 656)
Method in brief: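 Concentration-dependent caspase 3/7 induction was assessed in HUV-EC-C cells exposed for 16 hours. Data scaled between DMSO and tamoxifen (100 uM) controls.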

[12] = Cellular Toxicity (caspase-3) SHSY5Y (AID 657)
Method in brief: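 Readout: caspase-cleaved peptide-aminoluciferin substrate driving luciferase light in SH-SY5Y neuroblastoma cells after 16 h treatment. Response normalized to DMSO and 10 uM staurosporine controls.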

[13] = Cellular Toxicity (caspase-3) BJ (AID 658)
Method in brief: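 Plated BJ cells (1000/well) rested 5 hr, received compound for 16 hr at 37 °C, then Caspase-Glo 3/7 reagent for 1 hr at room temperature before luminescence reading.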

[14] = Cellular Toxicity (caspase-3) MRC-5 (AID 659)
Method in brief: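 Apoptosis readout in MRC-5 cells: luciferase light generated after caspase 3/7 cleaves a peptide-aminoluciferin substrate, measured post 16 hr compound incubation at 37 °C.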

[15] = Cellular Toxicity (caspase-3) Mesangial (AID 660);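 note: combined caspase 3 and 7 activity read by Caspase-Glo luminescence; cells exposed to compound for 16 h before the caspase read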
Method in brief: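 Luminescent Caspase-Glo 3/7 readout (aminoluciferin substrate cleavage, 20 min RT) after 16 h compound exposure at 37 °C of normal human mesangial cells. Signal increase normalized between DMSO basal and 100 uM tamoxifen; Hill-equation AC50.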

[16] = Cellular Toxicity (caspase-3) SK-N-SH (AID 661)
Method in brief: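 Luminescent Caspase-Glo 3/7 read-out after 16 hr compound exposure of SK-N-SH neuroblastoma cells at 37 °C. Signal increase normalized to DMSO (basal) and 10 uM staurosporine (100%); AC50 from Hill equation fits of qHTS concentration-response data.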

[17] = Cellular Toxicity (caspase-3) H-4-II-E (AID 663);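 note: cells exposed to compound for 16 hr before readout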
Method in brief: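 Caspase 3/7 activation measured in H-4-II-E cells in complete culture medium after 16 hr treatment at 37 °C, using luciferase-coupled substrate readout; AC50 values come from Hill-equation fits of normalized concentration-response data.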

[18] = Cellular Toxicity (caspase-3) Hek293 (AID 664);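 note: cells exposed to compound for 16 h at 37 °C before readout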
Method in brief: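 Luminescent Caspase-Glo 3/7 readout (aminoluciferin release) in HEK293 cells after 16 h compound treatment, 37 °C. Normalization: DMSO = basal, 100 uM tamoxifen = 100% stimulation. Concentration-response fitted with standard Hill equation for AC50.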

[19] = Cellular Toxicity (caspase-3) N2a (AID 665);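 note: compound exposure lasted 16 h at 37 °C before readout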
Method in brief: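 Luminescent Caspase-Glo 3/7 readout in N2a mouse neuroblastoma cells after 16 h compound exposure at 37 °C. Signal scaled to DMSO (basal) and 10 uM staurosporine (100%). Concentration-response fitted with Hill equation for AC50.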

[20] = target: Cytochrome P450 3A4 (Homo sapiens) (UniProt P08684); assay: qHTS Assay for Inhibitors and Substrates of Cytochrome P450 3A4 (AID 884); note: series mostly up to about 57 µM; nearly all actives have a fitted effect of over 50% in size
Cytochrome P450 3A4 (Homo sapiens), sequence (P08684 whole entry, looked up): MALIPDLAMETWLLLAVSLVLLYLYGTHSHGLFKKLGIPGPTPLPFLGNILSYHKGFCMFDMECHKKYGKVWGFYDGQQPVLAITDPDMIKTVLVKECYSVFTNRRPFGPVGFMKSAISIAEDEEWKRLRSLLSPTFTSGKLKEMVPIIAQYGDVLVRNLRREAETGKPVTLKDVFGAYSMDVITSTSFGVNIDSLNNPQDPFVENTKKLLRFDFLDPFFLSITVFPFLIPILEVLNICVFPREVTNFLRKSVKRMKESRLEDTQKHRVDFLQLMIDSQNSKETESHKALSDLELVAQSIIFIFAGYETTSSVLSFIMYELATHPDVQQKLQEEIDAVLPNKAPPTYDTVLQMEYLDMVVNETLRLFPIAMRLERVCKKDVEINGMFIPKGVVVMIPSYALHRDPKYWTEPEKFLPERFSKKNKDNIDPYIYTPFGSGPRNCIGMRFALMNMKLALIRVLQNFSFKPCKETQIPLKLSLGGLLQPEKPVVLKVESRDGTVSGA
Method in brief: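 Luminescent readout of luciferin produced by CYP3A4 (20 nM) dealkylation of Luciferin-PPXE, 25 uM (its KM). NADPH-driven reaction ran 60 min at RT after 10 min compound preincubation; data scaled to 57 uM ketoconazole as 100% inhibition.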

[21] = Confirmation and Secondary Assay for Modulators of Hemoglobin Beta Chain Splicing at IVS2 654 locus (AID 910);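 note: per-well total GFP intensity by laser scanning cytometry after 2-day treatment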
Method in brief: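 HeLa cells stably carrying EGFP interrupted by mutant beta-globin IVS2-654 intron (CMV-driven) were treated with compound for 2 days at 37C; corrected splicing was scored as total peak GFP intensity per well (488 nm excitation, 500-520 nm emission).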

[22] = Cell Viability - LYMP2-001 (AID 921); note: series mostly up to about 92 µM; nearly all actives have a fitted effect of over 70% in size
Method in brief: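 A lymphoblastoid cell line of human origin was treated with library compounds across a concentration series for 24 hours, and viable cell number was estimated from ATP-driven luciferase light output. Hill modeling gave AC50.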

[23] = Confirmation and Secondary Assay for Modulators of Hemoglobin Beta Chain Splicing at IVS2 705 locus (AID 930);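 note: HeLa cells stably expressing the EGFP-705 splicing reporter; GFP fluorescence per well restored by corrected splicing of the IVS2-705 intron in EGFP; series mostly up to about 46 µM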
Method in brief: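 Fluorescence gain (488 nm laser, 500-520 nm PMT) reflects restored correct splicing of a mutant IVS2-705 intron inside EGFP in stably transfected HeLa cells after 2-day compound treatment.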

[24] = MultiTox-Fluor Cytotoxicity Assay - LYMP1-001 - Dead Cells (AID 946)
Method in brief: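 LYMP1-001 lymphoblastoid cells (2500/well) treated 16 h at 37 C. Dead-cell protease cleavage of bis-AAF-R110 read at Ex/Em 485/520. Normalized to DMSO and 15 uM tetraoctylammonium bromide; AC50 from Hill fits.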

[25] = Cell Viability - LYMP1-002 - Assay at 16 hr (AID 948)
Method in brief: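 In this qHTS, lymphoblastoid LYMP1-002 cells (human) receive compounds for 16 hr at 37 C. Viability is taken from CellTiter-Glo ATP luminescence, and AC50 derives from standard Hill fits.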

[26] = MultiTox-Fluor Cytotoxicity Assay - LYMP1-002 - Live Cells (AID 955)
Method in brief: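 LYMP1-002 lymphoblastoid cells; 2500 cells/well; 16 hr compound exposure, 37 C; MultiTox-Fluor reagent 60 min RT; live-cell fluorescence Ex/Em=405/510; qHTS concentration-response, Hill-equation AC50; tetraoctylammonium bromide positive control.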

[27] = MultiTox-Fluor Cytotoxicity Assay - LYMP1-003 - Dead Cells (AID 961); note: nearly all actives have a fitted effect of over 70% in size
Method in brief: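 LYMP1-003 human lymphoblastoid cells (2500/well) exposed to compound 16 h at 37 C in complete medium; dead-cell protease read with bis-AAF-R110 fluorescence (Ex/Em 485/520) after 60 min at room temperature. Normalized to DMSO and 15 uM tetraoctylammonium bromide; AC50 from Hill fit.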

[28] = MultiTox-Fluor Cytotoxicity Assay - LYMP1-003 - Live Cells (AID 962);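 note: cytotoxic hits lower the live-cell protease signal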
Method in brief: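 Readout: live-cell fluorescence (Ex/Em=405/510) from GF-AFC cleavage after 60 min MultiTox-Fluor reagent at room temperature. Lymphoblastoid LYMP1-003 cells, 16 hr compound treatment, 37 C. Concentration-response fitted to standard Hill equation for AC50.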

[29] = Cell Viability - LYMP1-003 - Assay at 24 hr (AID 963)
Method in brief: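 CellTiter-Glo luminescence (intracellular ATP) read after 24 hr, 37 C compound exposure of 2500 LYMP1-003 human lymphoblastoid cells/well in complete medium; qHTS concentration series; AC50 via standard Hill equation.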

[30] = Cell Viability - LYMP1-003 - Assay at 40 hr (AID 964); note: series mostly up to about 92 µM; nearly all actives have a fitted effect of over 60% in size
Method in brief: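 LYMP1-003 lymphoblastoid cells, 2500/well; 5 hr preincubation, 40 hr compound exposure, 37 C; CellTiter-Glo 30 min RT; luminescence; Hill-fit AC50. Positive control tetraoctylammonium bromide.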

[31] = Cell Viability - LYMP2-003 (AID 965);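 note: cells exposed to compounds for 24 h before reading; nearly all actives have a fitted effect of over 50% in size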
Method in brief: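 qHTS, human lymphoblastoid line, 2500 cells/well, complete medium. 24 h drug, 37 C. ATP-based luminescent readout; Hill-fit AC50.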

[32] = Cell Viability - LYMP2-004 (AID 966); note: nearly all actives have a fitted effect of over 65% in size
Method in brief: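 Luminescent ATP read-out (CellTiter-Glo, 30 min RT) after 24 hr compound exposure at 37 C; 2500 lymphoblastoid cells/well, complete medium. Decrease in ATP = cytotoxicity; AC50 from standard Hill model.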

[33] = Cell Viability - LYMP2-005 (AID 967); note: series mostly up to about 92 µM
Method in brief: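 Luciferase-based ATP quantitation served as the viability measure in human lymphoblastoid LYMP2-005 cells exposed to test compounds for 24 h at 37 C in complete culture medium. Potency (AC50) was obtained by fitting concentration-response curves with the Hill equation.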

[34] = Cell Viability - LYMP2-009 (AID 968); note: series mostly up to about 92 µM; nearly all actives have a fitted effect of over 55% in size
[35] = Cell Viability - LYMP2-011 (AID 969); note: nearly all actives have a fitted effect of over 60% in size
Method in brief: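 Luminescent ATP read-out (CellTiter-Glo, 30 min RT) after 24 hr compound exposure at 37 C in human lymphoblastoid cells, 2500 cells/well. Decreasing ATP indicates cytotoxicity; AC50 from standard Hill fit.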

[36] = Cell Viability - LYMP2-013 (AID 970); note: series mostly up to about 92 µM; nearly all actives have a fitted effect of over 55% in size
Method in brief: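 CellTiter-Glo luminescence (cellular ATP) read after 30 min at RT. Cells: human lymphoblastoid line, 2500/well, 24 hr compound exposure at 37 C. Tetraoctylammonium bromide positive control; AC50 via standard Hill fit of qHTS titrations.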

[37] = Cell Viability - LYMP2-015 (AID 971); note: nearly all actives have a fitted effect of over 55% in size
Method in brief: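 qHTS cytotoxicity: 2500 cells/well, 5 hr 37 C, compound 24 hr 37 C, CellTiter-Glo 30 min RT, luminescence. Loss of ATP = toxicity; AC50 via standard Hill fit.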

[38] = Cell Viability - LYMP2-017 (AID 972)
Method in brief: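 Luminescent ATP read-out (CellTiter-Glo, 30 min RT) reports viable cell number. Cells: human lymphoblastoid line, 2500 per well, 5 hr preincubation, 24 hr compound exposure at 37 C. AC50 is derived from qHTS concentration-response data using the standard Hill model.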

[39] = Cell Viability - LYMP2-019 (AID 973); note: nearly all actives have a fitted effect of over 55% in size
Method in brief: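 qHTS, 1536-well; 2500 cells/well; 5 hr pre-incubation, 24 hr compound exposure, 37 C; CellTiter-Glo added, 30 min RT; luminescence read; AC50 via standard Hill equation.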

[40] = Cell Viability - LYMP2-021 (AID 974)
Method in brief: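 ATP luminescence (CellTiter-Glo, 30 min RT) after 24 h compound exposure at 37 C; 2500 human lymphoblastoid cells/well, 5 h settle beforehand. Cytotoxicity = concentration-dependent ATP drop, AC50 by Hill fit.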

[41] = Cell Viability - LYMP2-023 (AID 975)
Method in brief: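 CellTiter-Glo luminescence after 30 min at room temperature; decrease in intracellular ATP reflects toxicity. Cells: human lymphoblastoid line, 2500/well, 24 hr compound exposure at 37 C. AC50 fitted to standard Hill equation from concentration-response.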

[42] = Cell Viability - LYMP2-002 (AID 977); note: series mostly up to about 92 µM
Method in brief: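 In this qHTS viability screen, 2500 human lymphoblastoid cells per well receive compound for 24 hr at 37 C, and luciferase-based ATP luminescence gives the viability signal. Tetraoctylammonium bromide serves as positive control.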

Measured: Potency

O=C(Nc1ccccc1)Nc1ccccc1
inactive: [1] > 92 µM | [2] > 92 µM | [3] > 92 µM | [4] > 92 µM | [5] | [6] | [7] | [8] | [9] | [10] | [11] | [12] | [13] | [14] | [15] | [16] | [17] | [18] | [19] | [20] | [21] | [22] | [23] | [24] | [25] | [26] | [27] | [28] | [29] | [30] | [31] | [32] | [33] | [34] | [35] | [36] | [37] | [38] | [39] | [40] | [41] | [42]
